# Screening data from PubChem.
# HTR5A ag – HTR5A agonism, opioid heterodimer counter-screen | HTR5A agonist assay, luminescence, cell-based | activation, % at 9.3 µM | 340,000 compounds, 0.61% hits; in the data active = activation mostly above about 9.5%, no sharp cut-off; inactive = mostly below about 7.6%;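 note: 0% = cells with vehicle only and 100% = reference agonist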
# MsrA inh – inhibits bovine methionine sulfoxide reductase A. inhibition, % at 15.5 µM. 360,000 compounds, 0.75% hits. purified bovine MsrA, absorbance read-out; in the data active = inhibition above about 4.5%;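 note: 0% = vehicle wells with enzyme and 100% = reference inhibitor wells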
# HTR5A inv ag – HTR5A inverse agonism, opioid heterodimer counter-screen | AID 504634 | 340,000 compounds, 0.083% hits | inhibition, % at 9.3 µM | P47898 | HTR5A cell line, luminescence; in the data active = inhibition mostly above about 23%, no sharp cut-off; inactive = mostly below about 18%;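 note: 0% = cells with DMSO and 100% = no-cell wells with DMSO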
# MOR-DOR inv ag – inverse agonist of human OPRM1-OPRD1 heterodimerization; cell-based MOR-DOR heterodimer luminescence, inverse agonism; inhibition, % at 9.3 µM; 340,000 compounds, 0.21% hits; in the data active = inhibition above about 22%, passing the limit was not always enough;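 note: 0% = cells with DMSO and 100% = wells without cells with DMSO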
# Target sequence (P35372 whole entry, looked up): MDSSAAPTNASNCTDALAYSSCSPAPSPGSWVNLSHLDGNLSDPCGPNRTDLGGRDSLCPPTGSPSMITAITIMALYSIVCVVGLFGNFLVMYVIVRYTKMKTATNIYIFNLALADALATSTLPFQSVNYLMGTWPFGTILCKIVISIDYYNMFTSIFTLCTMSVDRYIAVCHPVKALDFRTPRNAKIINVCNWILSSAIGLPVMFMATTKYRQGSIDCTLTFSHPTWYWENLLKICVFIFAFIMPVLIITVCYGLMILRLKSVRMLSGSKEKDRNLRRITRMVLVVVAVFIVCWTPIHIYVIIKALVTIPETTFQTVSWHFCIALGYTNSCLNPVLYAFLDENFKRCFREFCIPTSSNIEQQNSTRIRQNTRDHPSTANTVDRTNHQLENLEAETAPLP
# Target sequence (P41143 whole entry, looked up): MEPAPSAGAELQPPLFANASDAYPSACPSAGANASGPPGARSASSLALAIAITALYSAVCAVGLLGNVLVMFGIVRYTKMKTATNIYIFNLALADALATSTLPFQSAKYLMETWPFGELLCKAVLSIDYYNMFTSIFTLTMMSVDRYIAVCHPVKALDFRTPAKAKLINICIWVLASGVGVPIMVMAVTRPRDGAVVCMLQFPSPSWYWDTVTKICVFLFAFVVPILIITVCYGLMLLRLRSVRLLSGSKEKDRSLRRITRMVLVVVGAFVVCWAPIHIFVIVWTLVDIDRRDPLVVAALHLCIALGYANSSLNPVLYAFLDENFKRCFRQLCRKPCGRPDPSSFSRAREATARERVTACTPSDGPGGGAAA
# bovine MsrA act – bovine methionine sulfoxide reductase A activation; 360,000 compounds, 0.3% hits; activation, % at 10.6 µM; AID 602163; purified bovine MsrA, absorbance read-out; in the data active = activation above about 7.5%;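 note: 0% = vehicle and 100% = reference activator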
# OPRM1-OPRD1 ag – agonists of human mu-delta opioid receptor heterodimerization; P35372+P41143; cells, OPRM1-OPRD1 heterodimerization, luminescence; activation, % at 9.3 µM; 340,000 compounds, 0.3% hits; AID 504326; in the data active = activation above about 18%;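 note: 0% = vehicle-treated cells and 100% = reference agonist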
# * = called active by the depositor; / = no result given. Hits are enriched below; roughly 1.9% of the tested compounds scored in any of these assays.
SMILES,HTR5A ag,MsrA inh,HTR5A inv ag,MOR-DOR inv ag,bovine MsrA act,OPRM1-OPRD1 ag
O=C1CC[C@@]2(O)[C@H]3Cc4ccc(O)c5c4[C@@]2(CCN3CC2CC2)C1O5 (stereo partly drawn),/,-0.4,/,/,/,/
O=c1c2ccccc2nc(/C=C/c2ccc(O)cc2)n1-c1ccc(O)cc1,-3.0,2.7,10.5,-12.1,-2.3,2.7
c1ccc2c(c1)[IH]c1ccccc1-2,1.7,84.9*,-10.4,-54.3,-9.9,9.8
c1coc(CNCCc2c[nH]c3ccccc23)c1,13.4*,0.1,-49.6,9.5,-1.7,-2.1
COc1ccc(Cn2c(O)c(/C=N/NC(=O)c3ccccc3)c(=O)[nH]c2=O)cc1,-2.1,4.5*,5.2,19.0,-8.2,-2.9
Cc1ccc(OC(=O)N(C)C[C@H]2OCc3cnnn3CCCC(=O)N([C@H](C)CO)C[C@H]2C)cc1,/,0.3,/,/,/,/
CCN(CC)c1ccc(/C=C2/C(=O)NC(=O)N(Cc3ccco3)C2=O)cc1,-2.8,4.6*,6.7,17.1,-10.0,-3.5
CN1CC[C@@H]2CN[C@H](c3ccccc3Br)C[C@@H]21,/,-1.1,/,/,/,/
N#CC(CCN1CCOCC1)(c1ccccc1)c1ccccc1,-0.6,-0.3,2.3,21.3,-4.1,-4.1
CCN1/C(=C\C=C\C2=[N+](CC)c3ccccc3C2(C)C)C(C)(C)c2ccccc21,-11.1,/,38.2*,-52.9,-0.4,8.5
CC(C)C(CN1CCC(C)(c2cccc(O)c2)[C@@H](C)C1)NC(=O)C1Cc2ccc(O)cc2CN1 (stereo partly drawn),/,-1.1,/,/,/,/
Cc1cc(C)cc(N2C(=O)NC(=O)/C(=C\c3cccn3-c3ccc(Cl)cc3)C2=O)c1,14.1*,-0.3,-51.4,-7.2,-7.1,1.4
CSc1nc(N2CCN(C)CC2)c2ccccc2n1,0.0,2.5,-12.4,8.0,-2.6,-1.8
O=C(N/N=C/c1c(O)n(Cc2ccccc2)c(=O)[nH]c1=O)c1ccccc1O,0.6,4.6*,-36.7,19.5,-7.5,-3.5
COC(=O)C1=C(c2ccc(OC(F)(F)F)cc2)C[C@@H]2CC[C@H]1N2C(=O)NCCOc1ccc(OC)cc1,1.7,10.0*,-4.2,7.4,-0.8,-1.3
Cc1ccc(C(=O)NCCN2CCC3(CC2)C(=O)NCN3c2ccccc2)cc1,/,0.5,/,/,/,/
N#Cc1cc2c(nc1SCC(=O)Nc1ccc(Cl)cc1)C1CCN2CC1,12.0*,0.3,-1.7,-4.2,-0.7,0.8
Cc1ccc(C(=O)Nc2ccc(Cl)cc2C(=O)c2ccccc2)cc1,10.8*,-0.3,-39.0,-42.5,-2.7,7.5
COC(=O)C1=COC(C)C2CN3CCC4(C(=O)Nc5ccccc54)C3CC12 (stereo not drawn),1.4,-0.5,21.2,3.8,-3.6,-0.8
S=c1[nH]c2ccccc2[nH]1,10.4*,1.1,-28.7,15.9,-1.6,-3.5
CCOc1cccc(CNCCc2c(C)[nH]c3ccc(OC(F)(F)F)cc23)c1O,15.9*,-2.4,-62.5,-111.0,0.2,20.0*
Clc1cc(Cl)cc(CN2Cc3cc(Br)ccc3-n3nncc3C2)c1,/,-1.1,/,/,/,/
O=C(Nc1ccccc1)N1Cc2cc(Br)ccc2-n2nncc2C1,/,-1.6,/,/,/,/
Cc1[nH]c2ccc(OC(F)(F)F)cc2c1CCNCc1cccc([N+](=O)[O-])c1,9.6,0.2,-37.7,-29.4,1.4,5.3
CCn1nc(-c2cccs2)nc2c(=O)n(C)c(=O)nc1-2,6.1,/,-14.9,-78.2,58.8*,16.0
SMILES,HTR5A ag,MsrA inh,HTR5A inv ag,MOR-DOR inv ag,bovine MsrA act,OPRM1-OPRD1 ag
CCC(=O)OC1(c2ccccc2)CCN(C)CC1C (stereo not drawn),/,0.6,/,/,-0.2,/
CCC12CCN(CC3(O)CC3)C(Cc3ccc(O)cc31)C2(C)C (stereo not drawn),/,-0.8,/,/,/,/
Cc1ccc2nc(-c3ccc(CN4CCC(n5nnc6ccccc65)CC4)cc3)c(-c3ccccc3)nc2c1,/,0.7,/,/,/,/
Cc1cc(N2CCN(C)CC2)nc2ccccc12,9.1*,-0.4,-34.2,0.7,-1.2,-0.1
COc1ccc(-n2c(/C=C/c3ccc(O)cc3)nc3ccccc3c2=O)cc1,10.0*,1.1,-37.8,-4.8,-6.3,1.0
O=C(NCCN1CCC2(CC1)C(=O)NCN2c1ccccc1)c1ccc(F)cc1F,/,0.2,/,/,/,/
Cc1c(C=O)c2ccccc2n1Cc1ccccc1F,-0.8,2.0,-24.6,10.9,-3.5,-2.2
CC(=O)OC1CC(OC2C(O)CC(OC3C(O)CC(OC4CCC5(C)C(CCC6C5CCC5(C)C(C7=CC(=O)OC7)CCC65O)C4)OC3C)OC2C)OC(C)C1OC1OC(CO)C(O)C(O)C1O (stereo not drawn),37.5*,-0.5,-146.4,-349.1,-3.9,67.9*
C#CC1(O)CCC2C3CCC4=CC(=O)CCC4=C3C=CC21C (stereo not drawn),10.9*,4.3,-42.8,1.6,-6.4,-0.3
CC(=O)C1C2c3ccccc3OC1(C)N=c1s/c(=C/c3cnn(C)c3)c(=O)n12 (stereo not drawn),-0.9,8.1*,2.4,18.0,-4.5,-3.3
CC12CC[C@H]3[C@@H](CCC4(O)C[C@H](O)CCC34/C=N/NC(=O)c3ccccc3F)C1(O)CCC2C1=CC(=O)OC1 (stereo partly drawn),10.6,1.9,9.2,-63.8,-2.3,12.5
C[C@@H]1O[C@@H](O[C@@H]2C=C3CC[C@@H]4C(CC[C@]5(C)[C@@H](c6ccc(=O)oc6)CC[C@]45O)[C@@]3(C)CC2)[C@H](O)[C@H](O)[C@H]1O (stereo partly drawn),22.1*,0.1,-64.7,-392.6,-3.3,67.9*
O=c1c2ccccc2nc(/C=C/c2ccc(O)cc2)n1-c1cccc(O)c1,9.8*,2.3,-25.1,11.7,-4.0,-2.0
CCOC(=O)CNC(=O)N1Cc2cc(Br)ccc2-n2nncc2C1,/,0.5,/,/,/,/
NCCc1c[nH]c2ccccc12,49.7*,0.3,-7.1,-11.4,-1.4,2.3
CCOc1cc(C=O)ccc1O,5.5,4.6*,-1.1,16.1,-10.0,-2.9
CCOC(=O)c1c(C=O)c2ccccc2n1Cc1ccccc1F,-2.7,4.6*,10.5,-5.8,-2.7,1.0
N#Cc1ccc2nc(-c3ccc(CN4CCC(n5c(=O)[nH]c6cc(Cl)ccc65)CC4)cc3)c(-c3ccccc3)nc2c1,/,1.2,/,/,/,/
CS(=O)(=O)N1Cc2cc(Br)ccc2-n2nncc2C1,/,-0.2,/,/,/,/
OC1CN2CCCC(O)C2C1O (stereo not drawn),/,-0.4,/,/,/,/
COc1ccc(C(CN(C)C)C2(O)CCCCC2)cc1 (stereo not drawn),-3.4,-1.0,-18.4,12.2,-2.1,-2.2
O=[N+]([O-])c1ccc(NCCCN2CCOCC2)nc1,4.5,4.6*,-16.9,7.7,-10.0,-1.6
C/C1=C\[C@@H](C)C/C=C/[C@H]2[C@@H]3O[C@]3(C)[C@@H](C)[C@H]3[C@H](Cc4c[nH]c5ccccc45)NC(=O)[C@]32C(=O)/C=C/C(=O)[C@@H]1O,16.1,/,-21.4,-0.5,8.1*,0.1
CC(=O)C1CCC2(O)C3CCC4=CC(=O)CCC4(C)C3CCC12C (stereo not drawn),-2.2,-0.7,8.7,19.1,1.8,-3.7
